# Measured values from PubChem BioAssay AID1159580 (chemical genetic matrix, 2015).
# Values joined by “and” are separate entries in the source; they are usually repeats but may differ in a detail not shown here. Equal entries are not always repeated. Hit rate of the full screen: of about 5,500 compounds, about 2,000 (36%) were called active. Not shown: some 18% with an inconclusive outcome. Some of the results follow. A number with no mark means an inactive call. Cut-off read from the data, not from the text of the source: active = normalized growth mostly below about 0.91 (no sharp cut-off); inconclusive = no clear call, values can overlap the other calls; inactive = mostly above about 0.92.
# Experiment: chemical genetic growth profiling, strain panel (AID 1159580);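 note: tested at 20 µM; growth read once vehicle control cultures reached saturation at 30 °C; 1 = growth at the plate median or of vehicle wells; lower values mean less growth of the strain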
# Conditions: S. cerevisiae deletion strains, growth OD
structure (smiles),measurement,setting,value
Cc1cccc(N(C)C(=S)Oc2ccc3ccccc3c2)c1,normalized growth,"locus YAL013W, strain DEP1, hits give low values",0.968
same,normalized growth,"locus YAL021C, strain ccr4, hits give low values",0.952
same,normalized growth,"locus YAL026C, strain drs2, hits give low values",0.995
same,normalized growth,"locus YAL030W, strain snc1, hits give low values",0.996
same,normalized growth,"locus YBL061C, strain skt5, hits give low values",0.994
same,normalized growth,"locus YBR009C, strain hhf1, hits give low values",1.02
same,normalized growth,"locus YBR021W, strain FUR4, hits give low values",0.964
same,normalized growth,"locus YBR023C, strain chs3, hits give low values",0.981
same,normalized growth,"locus YBR171W, strain sec66, hits give low values",0.985
same,normalized growth,"locus YBR229C, strain ROT2, hits give low values",0.943
same,normalized growth,"locus YBR231C, strain swc5, hits give low values",0.973
same,normalized growth,"locus YBR279W, strain paf1, hits give low values",1.01
same,normalized growth,"locus YCL011C, strain gbp2, hits give low values",1
same,normalized growth,"locus YCL016C, strain dcc1, hits give low values",0.986
same,normalized growth,"locus YCL029C, strain bik1, hits give low values",0.967
same,normalized growth,"locus YCL069W, strain vba3, hits give low values",0.989
same,normalized growth,"locus YCR088W, strain abp1, hits give low values",0.995
same,normalized growth,"locus YDL005C, strain med2, hits give low values",0.998
same,normalized growth,"locus YDL035C, strain GPR1, hits give low values",0.979
same,normalized growth,"locus YDL040C, strain nat1, hits give low values",1.01
same,normalized growth,"locus YDL074C, strain BRE1, hits give low values",0.948
same,normalized growth,"locus YDL101C, strain DUN1, hits give low values",0.979
same,normalized growth,"locus YDL134C, strain PPH21, hits give low values",0.992
same,normalized growth,"locus YDL185W, strain tfp1, hits give low values",0.915
same,normalized growth,"locus YDL192W, strain arf1, hits give low values",0.976
same,normalized growth,"locus YDR001C, strain nth1, hits give low values",0.99
same,normalized growth,"locus YDR069C, strain doa4, hits give low values",0.985
same,normalized growth,"locus YDR101C, strain arx1, hits give low values",0.978
same,normalized growth,"locus YDR137W, strain rgp1, hits give low values",1.33 [resistant] (active)
same,normalized growth,"locus YDR150W, strain NUM1, hits give low values",0.971
same,normalized growth,"locus YDR159W, strain sac3, hits give low values",0.935
same,normalized growth,"locus YDR162C, strain NBP2, hits give low values",1.01
same,normalized growth,"locus YDR195W, strain ref2",0.967
same,normalized growth,"locus YDR297W, strain sur2, hits give low values",0.984
same,normalized growth,"locus YDR318W, strain mcm21, hits give low values",0.982
same,normalized growth,"locus YDR334W, strain swr1, hits give low values",1.04
same,normalized growth,"locus YDR335W, strain msn5, hits give low values",1.01
same,normalized growth,"locus YDR388W, hits give low values",0.99
same,normalized growth,"locus YDR392W, strain spt3, hits give low values",0.894
same,normalized growth,"locus YDR502C, strain sam2, hits give low values",0.983
same,normalized growth,"locus YEL003W, strain gim4, hits give low values",1
same,normalized growth,"locus YEL037C, strain rad23, hits give low values",0.99
same,normalized growth,"locus YEL061C, strain CIN8 (second series), hits give low values",0.989
same,normalized growth,"locus YEL061C, strain CIN8, hits give low values",0.987
same,normalized growth,"locus YER015W, strain faa2, hits give low values",0.991
same,normalized growth,"locus YER016W, strain bim1, hits give low values",0.993
same,normalized growth,"locus YER110C, hits give low values",0.983
same,normalized growth,"locus YER111C, strain swi4, hits give low values",1.01
same,normalized growth,"locus YER155C, strain BEM2 (second series), hits give low values",1.02
same,normalized growth,"locus YER155C, strain BEM2, hits give low values",0.979
same,normalized growth,"locus YER167W, strain BCK2, hits give low values",0.976
same,normalized growth,"locus YFR010W, strain ubp6, hits give low values",1.01
same,normalized growth,"locus YGL078C, strain dbp3, hits give low values",0.98
same,normalized growth,"locus YGL086W, strain mad1, hits give low values",0.962
same,normalized growth,"locus YGL167C, strain pmr1, hits give low values",0.984
same,normalized growth,"locus YGL173C, strain kem1, hits give low values",0.985
same,normalized growth,"locus YGL227W, strain vid30, hits give low values",1.02
same,normalized growth,"locus YGL240W, strain doc1, hits give low values",0.951
same,normalized growth,"locus YGL248W, strain PDE1, hits give low values",0.974
same,normalized growth,"locus YGL253W, strain hxk2, hits give low values",0.986
same,normalized growth,"locus YGR078C, strain PAC10, hits give low values",0.979
same,normalized growth,"locus YGR135W, strain pre9, hits give low values",0.997
same,normalized growth,"locus YGR252W, strain gcn5, hits give low values",1.02
same,normalized growth,"locus YHR013C, strain ard1, hits give low values",1
same,normalized growth,"locus YHR027C, strain rpn1, hits give low values",0.989
same,normalized growth,"locus YHR030C, strain SLT2, hits give low values",0.986 and 0.935
same,normalized growth,"locus YHR079C, strain IRE1 (second series), hits give low values",0.984
same,normalized growth,"locus YHR079C, strain IRE1, hits give low values",0.941
same,normalized growth,"locus YHR094C, strain hxt1, hits give low values",0.981
same,normalized growth,"locus YHR129C, strain ARP1, hits give low values",0.969
same,normalized growth,"locus YHR142W, strain chs7, hits give low values",1
same,normalized growth,"locus YHR200W, strain rpn10, hits give low values",0.961
same,normalized growth,"locus YIL066C, strain RNR3, hits give low values",0.958
same,normalized growth,"locus YIL073C, strain SPO22, hits give low values",0.964
same,normalized growth,"locus YIL125W, strain kgd1, hits give low values",0.981
same,normalized growth,"locus YIR030C, strain dcg1, hits give low values",0.966
same,normalized growth,"locus YJL092W, strain hpr5, hits give low values",0.99
same,normalized growth,"locus YJL095W, strain BCK1 (second series), hits give low values",0.993
same,normalized growth,"locus YJL095W, strain BCK1, hits give low values",0.993 and 0.928
same,normalized growth,"locus YJL115W, strain asf1, hits give low values",1
same,normalized growth,"locus YJL129C, strain trk1, hits give low values",0.922
same,normalized growth,"locus YJL134W, strain LCB3, hits give low values",0.989
same,normalized growth,"locus YJL154C, strain vps35, hits give low values",0.998
same,normalized growth,"locus YJL164C, strain tpk1, hits give low values",0.997
same,normalized growth,"locus YJL166W, strain qcr8, hits give low values",0.99
same,normalized growth,"locus YJL168C, strain set2, hits give low values",0.984
same,normalized growth,"locus YJL187C, strain SWE1 (second series), hits give low values",0.974
same,normalized growth,"locus YJR043C, strain POL32, hits give low values",0.997
same,normalized growth,"locus YJR066W, strain TOR1, hits give low values",0.878
